Consider 83 compounds from PubChem BioAssay AID1851 (National Center for Advancing Translational Sciences (NCATS), 2009).

Several values for one entry are separate records, joined by “and”; a condition that tells them apart may be missing. Identical values can stand only once. The campaign covered roughly 16,000 compounds. About 5,100 (32%) were called active. Inconclusive results (about 25%) are left out. The list shows a part of the results. Values without a mark were called inactive. Calls come from the whole dose curve; as a rule, active = well fitted curve in the direction sought with a large enough effect; inconclusive = small, poorly fitted or top-dose-only effect, or effect the other way; inactive = no such curve, though single readings can be large or run the other way.
% is set by controls: 0 for no effect and ±100 for the full control effect.

The target in the assay is Cytochrome P450 3A4 (Homo sapiens) (UniProt P08684). The experiment in a line: Cytochrome panel assay with activity outcomes. Particulars: recombinant CYP, pro-luciferin dealkylation, luminescence, p450-cyp3a4; series mostly up to 57.1 µM.
Sequence of Cytochrome P450 3A4 (Homo sapiens) (P08684 whole entry, looked up): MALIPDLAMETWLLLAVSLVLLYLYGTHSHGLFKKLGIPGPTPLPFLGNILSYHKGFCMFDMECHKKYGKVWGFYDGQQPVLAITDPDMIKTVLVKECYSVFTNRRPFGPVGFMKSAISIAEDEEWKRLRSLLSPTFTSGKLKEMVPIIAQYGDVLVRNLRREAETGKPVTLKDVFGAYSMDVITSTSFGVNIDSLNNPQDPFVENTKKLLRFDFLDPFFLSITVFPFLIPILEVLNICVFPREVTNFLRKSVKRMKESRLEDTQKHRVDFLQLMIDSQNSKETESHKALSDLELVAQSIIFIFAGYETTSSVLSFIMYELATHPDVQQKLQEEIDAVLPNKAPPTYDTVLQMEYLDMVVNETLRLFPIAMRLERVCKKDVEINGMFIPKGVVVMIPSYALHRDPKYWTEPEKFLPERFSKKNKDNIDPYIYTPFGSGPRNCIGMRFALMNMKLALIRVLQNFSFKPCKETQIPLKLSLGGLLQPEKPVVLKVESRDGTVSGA
Regarding `COc1ccc2c(c1)C(=O)N(c1ccccc1)C(=O)C2`, the AC50 is 2.24 µM (active).

As to `CCC1=C(C)CN(C(=O)NCCc2ccc(S(=O)(=O)NC(=O)NC3CCC(C)CC3)cc2)C1=O` (stereo not drawn), the activity, negative = inhibition is -25.9% [at 25.6 µM].

Turning to `O=C(C[n+]1cccc(NC(=O)c2ccccc2)c1)c1ccc(NC(=O)c2ccccc2)cc1`, the activity, negative = inhibition was 9.66% [at 2.29 µM].

`FC(F)(F)c1nc2ccccc2nc1N/N=C/c1ccc(Cl)cc1`: the AC50 is 25.1 µM (active).

For the compound `O=C1COc2ccccc2CN1`, the activity, negative = inhibition is 5.27% [at 2.29 µM].

On to `CO[C@H]1COC(=O)[C@@H](Cc2ccccc2)NC(=O)[C@@H](C)COC(=O)CCC[C@@H]1C`, for which the AC50 was 3.16 µM (active).

Regarding `CC1(O)CC(=O)N(c2ccccc2)O1` (stereo not drawn), the activity, negative = inhibition was 1.65% [at 2.29 µM].

Regarding `CN1CCN(c2nc3cc(C(F)(F)F)ccc3n3cccc23)CC1`, the AC50 entry was “inactive”.

`O=C(Cn1nnc2ccccc21)N1CCCCC1`: the AC50 entry is “inactive”.

Turning to `Cc1ccc(C(=O)N/N=C\c2ccc[nH]2)cc1[N+](=O)[O-]`, the activity, negative = inhibition is 16.8% [at 2.29 µM].

In the case of `COc1cc(CNCCc2ccccc2)ccc1OCC(=O)NC(C)(C)C`, the AC50 entry is “inactive”.

With `CC1CCCN(C/C=C/c2ccccc2[N+](=O)[O-])C1` (stereo not drawn), the AC50 result was “inactive”.

Consider `Cc1ccc(N(C(=O)Cn2nnc(-c3ccc(F)cc3)n2)C(CC(C)C)C(=O)NCC2CCCO2)cc1` (stereo not drawn), for which the AC50 is 14.1 µM (active).

For the compound `CCn1c(-c2ccccc2Cl)nn(CC(=O)Nc2cc(Cl)ccc2Cl)c1=S`, the AC50 was 5.01 µM (active).

Regarding `CCCNc1nc(NCC)nc(OC)n1`, the AC50 entry is “inactive”.

Turning to `O=C(Nc1ccccc1)N1CC2(CCN(C(=O)c3cnccn3)CC2)C1`, the AC50 result was “inactive”.

On to `CC(C)c1ccc(OCc2ccc(C(=O)N3CCN(c4ccccn4)CC3)cc2)cc1`, for which the AC50 result is “inactive”.

With `CCNc1ncc2nc(-c3ccc(Cl)cc3)c(=O)n(C3CC3)c2n1`, the AC50 result was “inactive”.

For the compound `CCOc1ccc(CN(C(=O)c2oc3ccccc3c2C)C2CCS(=O)(=O)C2)cc1` (stereo not drawn), the AC50 is 12.6 µM (active).

On to `NCS(=O)(=O)O`, for which the activity, negative = inhibition was -9.19% [at 11.4 µM].

Consider `Cn1c(CN2CCOCC2)nnc1SCc1ccccc1`, for which the AC50 was 10 µM (active).

As for `COc1ccccc1N1CCN(C(=O)/C=C/c2ccc3c(c2)OCO3)CC1`, the AC50 was 3.55 µM (active).

As to `Cc1ccc(-n2cc(C(=O)c3ccc4ccccc4c3O)cn2)cc1`, the AC50 entry is “inactive”.

For `C[C@@H](C(=O)NCc1ccccn1)[C@@H]1C[C@@]1(C)[C@@H](NC(=O)OCc1ccccc1)c1ccccc1`, the AC50 was 10 µM (active).

With `Clc1cccc(Cl)c1CSc1nnc(/C=C/c2ccccc2)o1`, the activity, negative = inhibition was -16.1% [at 11.4 µM].

`CCC1CCCCN1Cc1cc(OC)c(O)c([N+](=O)[O-])c1` (stereo not drawn): the AC50 result is “inactive”.

`COc1ccc(-c2nnn(CC(=O)N(CC(=O)NCCC(C)C)Cc3cccs3)n2)cc1OC`: the AC50 is 12.6 µM (active).

Turning to `O=C(O)[C@@H](O)[C@@H](O)[C@H](O)[C@H](O)CO`, the activity, negative = inhibition was -3.9% [at 11.4 µM].

Consider `O=C(CCS(=O)(=O)c1cccs1)N1CCN(c2ccc(F)cc2)CC1`, for which the AC50 is 12.6 µM (active).

For `Cn1cccc1C(=O)N1CCC2(CC1)CN(Cc1cc(C(F)(F)F)cc(C(F)(F)F)c1)C2`, the AC50 result was “inactive”.

On to `Nc1nc(Cl)cc(N2CCC(c3cc(-c4ccc(Cl)cc4Cl)n[nH]3)CC2)n1`, for which the AC50 is 20 µM (active).

Regarding `Cc1cccc(CNc2cc(-c3cccc(C#N)c3)ncn2)c1`, the AC50 was 7.94 µM (active).

With `CN1CCN(CCCNC(=O)C2CCN(c3nnc(-n4cccc4)s3)CC2)CC1`, the AC50 result was “inactive”.

Turning to `COC(=O)[C@@]1(Cc2ccccc2)[C@H]2c3cc(C(=O)N(C)C)n(Cc4c(CO)[nH]cc(C)c4=O)c3C[C@H]2CN1C(=O)c1ccccc1`, the AC50 is 1.58 µM (active).

Turning to `N[C@@H](Cn1ccc(=O)n(Cc2ccccc2C(=O)O)c1=O)C(=O)O`, the AC50 entry was “inactive”.

Turning to `COC(=O)c1ccccc1NC(=O)c1cc2nc(C3CC3)cc(C(F)(F)F)n2n1`, the AC50 entry is “inactive”.

For `O=C(NC(=S)N(Cc1ccccc1)Cc1ccccc1)c1ccccc1F`, the AC50 was 15.8 µM (active).

`CN(Cc1cc(C(C)(C)C)cc(Br)c1O)Cc1cc(C(C)(C)C)cc(Br)c1O`: the activity, negative = inhibition is -11.7% [at 11.4 µM].

Consider `C[N+]1(C)CCC[C@@H](OC(=O)C(O)(c2ccccc2)c2ccccc2)C1`, for which the AC50 result was “inactive”.

Consider `CC(=O)Nc1c(I)c(C(=O)N[C@H]2[C@@H](O)[C@H](O)[C@H](CO)O[C@@H]2O)c(I)c(N(C)C(C)=O)c1I`, for which the activity, negative = inhibition is -2.58% [at 25.6 µM].

Take `CC(C)c1nnc(-c2ccc(Cl)cc2)c(N(C)C)n1`: the activity, negative = inhibition was -7.47% [at 2.29 µM].

With `COCCNC(=O)CCn1c(=O)oc2ccccc21`, the AC50 entry is “inactive”.

Consider `O=[N+]([O-])c1ccc(/C=N/Nc2cc(Cl)nc(-c3ccccc3)n2)cc1`, for which the AC50 result was “inactive”.

For `CCC(C)C(NS(=O)(=O)c1ccc(C)cc1)C(=O)Oc1ccc2c3c(c(=O)oc2c1)CCC3` (stereo not drawn), the AC50 was 7.94 µM (active).

For the compound `CN[C@@H]1NC(=O)c2ccccc2N1Cc1ccc(F)cc1`, the activity, negative = inhibition was -12.4% [at 11.4 µM].

Turning to `Cc1cc(C)c2c(-n3cccc3)n[nH]c2n1`, the AC50 entry was “inactive”.

Consider `COc1ccc(/C=N\NC(=O)O)cc1`, for which the activity, negative = inhibition is -13.4% [at 11.4 µM].

`CCN1C(=O)[C@H]2[C@@H]3[C@H](O)[C@H](O)CC(=O)[C@H]3CC[C@H]2C1=O`: the activity, negative = inhibition is -13.1% [at 11.4 µM] and -13% [at 11.4 µM].

On to `O=C(c1ccncc1)N1CCC[C@@]2(CCN(c3ccccc3)C2)C1`, for which the AC50 is 3.16 µM (active).

For `CC(=O)Nc1ccnc(-c2cccnc2)n1`, the AC50 result is “inactive”.

As to `CNC(=O)c1nnn(Cc2ccccc2)c1NC(=O)C(F)(F)F`, the AC50 entry was “inactive”.

In the case of `FC(F)(F)c1ccccc1-c1nc(NCc2cccs2)c2ccccc2n1`, the AC50 was 3.98 µM (active).

Turning to `Cc1cc(C)cc(N(C(=O)c2ccccn2)C(C(=O)NC2CCCCC2)c2cccs2)c1` (stereo not drawn), the AC50 was 5.01 µM (active).

With `CS(=O)(=O)c1nc2ccccc2n1Cc1ccccc1`, the AC50 result was “inactive”.

For `Cc1cc2nnc(SCC(=O)N3CCN(c4ccccc4)CC3)n2c(N)n1`, the AC50 was 14.1 µM (active).

In the case of `Cc1cccc(NC(=O)NNC(=O)c2cc(-c3ccccc3Cl)nc3ccccc23)c1`, the AC50 is 3.98 µM (active).

On to `FC(F)(F)c1cc(CN2CCCC3(CCNCC3)C2)cc(C(F)(F)F)c1`, for which the AC50 is 7.94 µM (active).

With `O=C1C[C@@H](O)[C@@H](O)[C@H]2[C@@H]3C(=O)N(Cc4ccccc4)C(=O)[C@@H]3CC[C@H]12`, the activity, negative = inhibition was -12.1% [at 11.4 µM] and -10.8% [at 11.4 µM].

As to `c1ccc2c(c1)c1ccccc1n2Cn1c2ccccc2c2ccccc21`, the activity, negative = inhibition was -21.4% [at 11.4 µM].

In the case of `Oc1ccc(Cn2c(-c3ccc(O)cc3)nc3ccccc32)cc1`, the activity, negative = inhibition was -21.1% [at 11.4 µM].

For the compound `C[C@H](C[C@H](N)C(=O)O)C(=O)O`, the AC50 entry was “inactive”.

Turning to `O=C(CO)N/N=C/c1ccccc1F`, the AC50 result was “inactive”.

On to `Brc1[nH]nc2ccccc12`, for which the AC50 entry is “inactive”.

On to `Fc1ccc2nc3[nH]c4ccccc4c3nc2c1`, for which the AC50 is 14.1 µM (active).

For `C=C1CC[C@H](O)C/C1=C/C=C1\CCC[C@]2(C)[C@H]1CC[C@H]2[C@@H](C)/C=C\[C@@H](C)C(C)C`, the activity, negative = inhibition is 17.3% [at 25.6 µM].

`C[C@]1(c2ccccc2)OC(C(=O)O)=CC1=O`: the AC50 result is “inactive”.

Consider `O=C(c1ccco1)N1CCC[C@@]2(CCN(C(c3ccccc3)c3ccccc3)C2)C1`, for which the AC50 was 12.6 µM (active).

`O=Nc1c(O)n(Cc2ccc(Cl)c(Cl)c2)c2ccccc12`: the AC50 is 14.1 µM (active).

For `CCC(=O)O[C@@H]1[C@H](C)O[C@H](O[C@H]2[C@@H](N(C)C)[C@H](O)[C@@H](O[C@@H]3[C@@H](CC=O)C[C@@H](C)[C@@H](O)/C=C\C=C/C[C@@H](C)OC(=O)C[C@@H](OC(=O)CC)[C@H]3OC)O[C@H]2C)C[C@]1(C)O`, the activity, negative = inhibition is -19% [at 25.6 µM].

With `N/N=C1/c2ccccc2N[C@H]1OC(=O)Nc1ccccc1`, the activity, negative = inhibition was -29.3% [at 11.4 µM].

As to `CCCN[C@@H](C)C(=O)Nc1ccccc1C`, the AC50 entry was “inactive”.

`CN(C)CCNC(=O)Cn1nc(-c2ccc(Cl)cc2)ccc1=O`: the AC50 result was “inactive”.

For `O=C(Nc1cccc(Cl)c1Cl)c1snnc1-c1ccccc1`, the AC50 result was “inactive”.

In the case of `COc1ncc2nc(-c3ccc(Cl)cc3)c(=O)n(C[C@H]3CCCO3)c2n1`, the half-maximal activity concentration (AC50) was 10 µM (active).

Turning to `Cc1ccc2c(CC(=O)OCc3cc(=O)n4c(n3)sc3ccccc34)coc2c1`, the AC50 was 7.94 µM (active).

With `CC(C)c1ccc(/C(C(=O)O)=C(\O)C(=O)O)cc1`, the activity, negative = inhibition was -12.9% [at 11.4 µM].

In the case of `COc1ccc(-n2c(=O)c(-c3cn(C)c4ccccc34)nc3cnc(OC)nc32)cc1`, the AC50 was 1.58 µM (active).

With `COc1cccc(-c2cncnc2NCc2ccc(OC)cc2OC)c1`, the AC50 is 0.501 µM (active).

Turning to `N=C(N)SCCN`, the AC50 result was “inactive”.

With `Cc1ccccc1OCCNC(=S)Nc1ccccc1`, the AC50 is 12.6 µM (active).

Regarding `Cc1cc(-c2ccccc2)[nH]c(=O)c1S(=O)(=O)c1ccc(Cl)cc1`, the AC50 result was “inactive”.

Take `Nc1nc2c(c(=O)[nH]1)CN(c1ccc(S(N)(=O)=O)cc1)CN2`: the activity, negative = inhibition was -4.97% [at 11.4 µM].

On to `Cc1cc[n+](CC(=O)Nc2cc(C(F)(F)F)ccc2Cl)cc1`, for which the AC50 entry is “inactive”.
